Screening data as filed in PubChem BioAssay.
Abs 340nm = compound light absorbance at 340 nm, profiling panel, artefact control, biochemical, MLSMR library, data from PS, PMK, MK assays. compound absorbance at 340 nm, fold over control. fold change at 10 µM. 65,000 tested, under 10 active. AID 708, 2007;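 active = at 10 µM dose, initial 340 nm absorbance at least 2 fold that of control wells; inactive = change under 2 fold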;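 also: initial absorbance extrapolated from kinetic A340 decline of NADH oxidation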
DPM-DC inhibit = S. pneumoniae DPM-DC inhibitors, primary screen, biochemical, PK/LDH-coupled NADH fluorescence; diphosphomevalonate decarboxylase (Streptococcus pneumoniae D39); purified DPM-DC; calls only at 10 µM; 65,000 compounds, 0.49% hits; AID 556, 2006;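 active = the 320 compounds with the highest percent inhibition in the single-dose primary screen, excluding strongly autofluorescent ones, cut at about 32% in these data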;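 also: kinetic rate of NADH fluorescence loss reporting ADP formed by the decarboxylase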
NADH enzymes = inhibitors of PK/LDH coupling enzymes, profiling panel, artefact control, biochemical, MLSMR library; 65,000 compounds, 0.02% hits; IC50, µM (series often up to 10 µM), inactives show at the top dose inhibition; AID 774, 2007; coupled PK/LDH NADH assays, four targets;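 active = single-dose screening hits from any of four coupled enzyme assays that gave an IC50 when retested across doses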;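 also: the DPM-DC format reads NADH fluorescence rather than 340 nm absorbance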
Autofluor 339 = intrinsic fluorescence of library compounds, ex339/em460 – biochemical, MLSMR library, data from DPM-DC assay, artefact control, profiling panel | compound autofluorescence, ex339/em460 nm, NADH buffer; hits give high values; 1 = no-compound wells, NADH background | fluorescence fold increase at 10 µM | 65,000 compounds, 5.5% hits | AID 709, 2007;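 active = at 10 µM, mean starting fluorescence two-fold or more over control wells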;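 also: signal is the first read of a kinetic run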
MK inhibit = S. pneumoniae MK inhibitors, primary screen, biochemical, PK/LDH-coupled NADH absorbance; mevalonate kinase [Streptococcus pneumoniae D39]; purified MK, PK/LDH-coupled NADH absorbance 340 nm; inhibition, % at 10 µM; 65,000 compounds, 0.48% hits; AID 555, 2006;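 active = ranked among the strongest by inhibition in the single 10 µM screen, a fixed top-ranked set picked for dose follow-up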
Spn PMK inh = S. pneumoniae PMK inhibitors, primary screen, biochemical, mevalonate pathway, pilot trial included | AID 539, 2006 | phosphomevalonate kinase (Streptococcus pneumoniae D39) | inhibition, % at 10 µM | purified PMK, PK/LDH-coupled NADH absorbance 340 nm | 65,000 compounds, 0.49% hits;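 active = top-ranked compounds by inhibition in the single 10 µM screen, taking a fixed number of the strongest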;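 also: 0% = full reaction with DMSO carrier and 100% = background rate without enzyme reaction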
Starred values were filed as active, the others as inactive; i = inactive; . = no result shown; + = active, no number. A selection: hits, their analogues and other compounds. The true share with any hit is near 6.5%.

SMILES	Abs 340nm	DPM-DC inhibit	NADH enzymes	Autofluor 339	MK inhibit	Spn PMK inh
O=C(Nc1nc2n(n1)C(c1ccccc1)C=C(c1ccccc1)N2)c1ccco1 (stereo not drawn)	1.1	i	15%	2.6*	12	19
Clc1ccc2c(c1)C1OCCC1C(c1ccco1)N2 (stereo not drawn)	1.1	.	9%	3.7*	7	10
CCOc1nc(C)ccc1-c1noc(-c2ccncc2)n1	1	i	3%	1.1	8	0
CC1c2nc3ccccc3n2C(CC(=O)NCc2ccccn2)C(=O)N1Cc1ccccc1 (stereo not drawn)	0.98	i	2%	1.1	6	6
CCC1Oc2ccccc2N(CC(=O)Nc2ccc(OC)cc2OC)C1=O (stereo not drawn)	0.99	i	4%	1	2	14
CCOC(=O)c1cc2c(=O)n3ccccc3nc2n(Cc2ccco2)c1=NC(=O)c1cccnc1	1	.	3%	2.2*	3	3
O=C(c1c[nH]c2ccc(S(=O)(=O)N3CCC4(CC3)OCCO4)cc2c1=O)N1CCOCC1	1.1	.	9%	2.1*	0	18
COc1ccc(-c2nnc3ccc(SCC(=O)N4CCCC4)nn23)cc1	1.1	i	1%	1.1	3	0
CC(=O)Nc1ccccc1C(=O)N1CC(C)OC(C)C1 (stereo not drawn)	1	i	9%	1.1	11	16
CCN1CCN(c2cc(C)c3cc(NC(=O)c4ccc5c(c4)OCO5)ccc3n2)CC1	1.1	i	3%	1.1	4	3
COCCn1cnnc1SCC(=O)Nc1ccccc1C(=O)Nc1ccc2c(c1)OCO2	1	i	6%	1.1	1	15
COc1ccc(-c2[nH]nc3oc(=O)cc(C)c23)cc1	1	.	5%	2.2*	7	3
CCOC(=O)C1CCN(C(=O)c2oc3ccc(S(=O)(=O)N4CC(C)CC(C)C4)cc3c2C)CC1 (stereo not drawn)	1.1	i	0%	1.1	1	0
CCOCCCNC(=O)C1CCN(S(=O)(=O)N2CC(C)CC(C)C2)CC1 (stereo not drawn)	0.99	i	9%	1	0	28*
Oc1ccc(N=Cc2ccc(-c3cccs3)s2)cc1	1.1	.	9%	2.2*	7	10
CCC(CC)C(=O)Nc1ccccc1NC(C)=O	1	i	5%	1.1	6	7
Cc1nc2ccccc2c(=O)n1N	1	i	3%	1	3	6
Cc1nc(NC(=O)CSc2ccccc2N)sc1C	0.98	i	6%	1.1	9	9
O=C(Cn1c(=O)sc2ccccc21)NCCOc1ccccc1F	0.98	i	3%	1	13	8
Cn1c(=O)c2c(SCC(=O)NCC3CCCO3)nc(-c3cccs3)nc2n(C)c1=O (stereo not drawn)	1.2	.	3%	2.2*	3	2
c1nc(N2CCNCC2)c2sc3nc(N4CCOCC4)c4c(c3c2n1)CCC4	1.1	.	2%	2.1*	4	0
CCOc1ccc(CCNC(=O)C2CCCN(c3nn4c(=O)cc(C)nc4s3)C2)cc1 (stereo not drawn)	1	i	7%	1.1	0	22
COC(=O)c1[nH]c2ccc(Cl)cc2c1NC(=O)CCN1CCN(C2CCCCC2)CC1	1.1	i	3%	1.9	4	0
CCOc1ccccc1N(C(=O)c1snc(C(N)=O)c1N)C(C(=O)NCCC(C)C)c1ccco1 (stereo not drawn)	1.1	i	8%	1.8	14	11
Cc1ccc2nc(-c3ccc(S(=O)(=O)N4CCOCC4)cc3)cn2c1	1	.	4%	3*	9	6
SMILES	Abs 340nm	DPM-DC inhibit	NADH enzymes	Autofluor 339	MK inhibit	Spn PMK inh
COCC(=O)N(Cc1cc2cc(OC)ccc2[nH]c1=O)c1ccccc1OC	1	i	9%	2.6*	8	0
Cc1oc2c(c1C(=O)NC(Cc1c[nH]c3ccccc13)C(=O)O)CCCC2 (stereo not drawn)	1	i	6%	1.1	3	10
N#Cc1c(NC(=O)c2ccc(Br)o2)n(-c2ccccc2)c2nc3ccccc3nc12	1	.	3%	3*	12	2
O=C(c1c(F)c(F)c(F)c(F)c1F)N1CCc2ccccc21	1	i	6%	1.1	4	12
Cc1ncoc1C(=O)Nc1nccs1	1	i	7%	1	7	12
N=c1c(S(=O)(=O)c2ccccc2)cc2c(=O)n3ccccc3nc2n1CC1CCCO1 (stereo not drawn)	1	i	10%	3.1*	6	4
Cc1cc(C2=CC(C)(c3cc(C)oc3C)Nc3nc(C(F)(F)F)nn32)c(C)o1 (stereo not drawn)	1	i	6%	1.1	6	9
O=c1oc2ccc3ccccc3c2cc1-c1nnc(-c2ccccc2)o1	1.1	.	12%	4.3*	19	5
COc1cc(OC)c(N2CC34C=CC(O3)C(C(=O)O)C4C2=O)cc1Cl (stereo not drawn)	1	i	3%	1.1	8	0
FC(F)C(F)(F)C(F)(F)C(F)(F)c1cc(-c2ccccc2)n[nH]1	1	i	1%	1	2	0
CCOC(=O)Nc1oc2ccccc2c(=O)c1CN1CCOCC1	1	i	8%	2.2*	6	5
CC1N=C2c3ccccc3N=C(SCc3cc(=O)n4ccccc4n3)N2C1=O (stereo not drawn)	1.1	i	6%	1.4	9	8
COCc1cc(C)n(CC(=O)NC(C)c2ccccc2)c(=O)c1C#N (stereo not drawn)	1.1	.	9%	3.8*	5	13
CC(C)Cn1cc(C(=O)NCc2cccs2)c2c3ccccc3n(C)c2c1=O	1.1	i	8%	2.6*	3	8
CC(=O)c1cccc(NC(=O)C2CCCC2)c1	1	i	3%	1.1	10	0
COc1ccccc1-c1cc(C2CC2)nc(N)c1C#N	1.1	.	7%	2.1*	6	7
Cn1c(N)c(S(=O)(=O)c2ccc(Br)cc2)c2nc3ccccc3nc21	1.1	.	5%	3.8*	2	7
Cc1nn(-c2ccccc2)c(N2CCCC2)c1/C=N/n1cnc2scc(-c3ccccc3)c2c1=O	1.1	i	2%	3.5*	0	5
CCCCNC(=O)c1cc2c(=O)n3cccc(C)c3nc2n(Cc2ccccc2)c1=N	1.1	.	4%	4*	7	0
CC(C)OC(=O)c1cccnc1SCc1cc(=O)n2ccccc2n1	1.1	i	16%	1.7	12	28*
